# Screening data (PubChem)
# PAFAH1B2 FP inh: inhibitors of human PAFAH1B2; P68402; recombinant PAFAH1B2, FP-rhodamine activity probe, fluorescence polarization; inhibition, % at 3.39 µM; 340,000 tested, 1.2% active; AID 492953;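 active means inhibition above the mean of all tested compounds plus 3 SD, cut at about 24% in these data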;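 further: 0% = enzyme with DMSO and 100% = wells lacking PAFAH1B2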
# Target sequence (P68402 whole entry, looked up): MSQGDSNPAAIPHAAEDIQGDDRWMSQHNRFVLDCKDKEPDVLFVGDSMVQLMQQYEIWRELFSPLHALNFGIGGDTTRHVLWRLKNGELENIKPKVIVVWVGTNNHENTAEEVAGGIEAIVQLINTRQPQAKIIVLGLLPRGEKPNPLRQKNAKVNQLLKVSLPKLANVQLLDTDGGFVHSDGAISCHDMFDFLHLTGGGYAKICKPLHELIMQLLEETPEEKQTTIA
# PAFAH1B3 inh: inhibitors of human PAFAH1B3. recombinant PAFAH1B3, FP-rhodamine probe, fluorescence polarization. inhibition, % at 3.39 µM. 340,000 tested, 0.28% active. AID 492972;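 active means inhibition above the screen-wide average of all tested compounds plus 3 SD, cut at about 25% in these data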;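 further: 0% = enzyme with DMSO only and 100% = wells lacking PAFAH1B3 protein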
# Target sequence (Q15102 whole entry, looked up): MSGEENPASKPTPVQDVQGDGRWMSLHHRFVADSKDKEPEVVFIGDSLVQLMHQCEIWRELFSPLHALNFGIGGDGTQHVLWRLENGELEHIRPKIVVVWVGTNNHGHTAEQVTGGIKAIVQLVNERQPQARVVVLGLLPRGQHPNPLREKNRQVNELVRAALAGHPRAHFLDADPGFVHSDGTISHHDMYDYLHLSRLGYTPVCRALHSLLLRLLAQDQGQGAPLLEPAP
# TCR CD3 inh: blocks the human TCR-CD3 interaction | 360,000 tested, 0.37% active | inhibition, % at 9.4 µM | TAMRA-labeled TCR probe fluorescence, biochemical;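 further: recombinant mutant TCR 2C K166C tagged with TAMRA read by polarization; 0% = receptor in buffer alone and 100% = receptor with positive control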
# pPAFAH inh: pPAFAH (human) enzyme inhibition. recombinant pPAFAH, FP-rhodamine probe fluorescence polarization. Q13093. 330,000 tested, 1.5% active. inhibition, % at 3.39 µM;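 active means inhibition above the mean inhibition across the screen plus 3 SD, cut at about 25% in these data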;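 further: inhibitors block binding of the rhodamine activity-based probe so polarization drops; 0% = enzyme with DMSO and 100% = wells lacking pPAFAH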
# PAFAH2 inh: inhibitors of human PAFAH2; 340,000 tested, 0.99% active; recombinant PAFAH2, FP-rhodamine activity probe, fluorescence polarization; inhibition, % at 3.39 µM;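 active means inhibition above the mean over all tested compounds plus 3 SD, cut at about 30% in these data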;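 further: inhibitors block probe labeling of enzyme so polarization drops; 0% = enzyme with DMSO and 100% = wells lacking PAFAH2 protein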
# pPAFAH confirm: pPAFAH (human) inhibition, confirmed. 2,300 tested, 72% active. shares compounds with pPAFAH inh. recombinant pPAFAH, FP-Rh probe fluorescence polarization. inhibition, % at 3.39 µM;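 active means mean inhibition of the triplicate above the hit cutoff set for the earlier primary screen, cut at about 25% in these data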;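 further: 0% = enzyme with DMSO and 100% = wells lacking pPAFAH enzyme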
# PAFAH2 confirm: confirmation of human PAFAH2 inhibitors; inhibition, % at 3.39 µM; 2,300 tested, 65% active; shares compounds with PAFAH2 inh; recombinant PAFAH2, FP-rhodamine activity probe, fluorescence polarization;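 active means mean inhibition over three repeats above a set limit taken from the earlier primary screen, cut at about 30% in these data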;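 further: inhibitor blocks binding of rhodamine activity probe so polarization falls; 0% = enzyme with DMSO and 100% = wells lacking PAFAH2 protein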
# BSA probe FL: BSA probe counter-screen for TCR-CD3 inhibitors; shares compounds with TCR CD3 inh; inhibition, % at 9.4 µM; 1,200 tested, 10% active; TAMRA-labeled BSA probe fluorescence counterscreen; in the data active means inhibition above about 23%;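 further: 0% = buffer low control and 100% = reference high control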
# TCR-CD3 conf: TCR-CD3 interaction inhibition, confirmation; shares compounds with TCR CD3 inh; TAMRA-labeled TCR probe fluorescence binding assay; inhibition, % at 9.4 µM; 1,200 tested, 48% active; AID 652036
# * hit, by the source's call; . = no result shown; + = active, no number. A selection: hits, their analogues and other compounds. The true share with any hit is near 2.7%. Unless noted, no stated cut-off is given here; in the data, active means inhibition above about 19%; inactive means the rest.
SMILES,PAFAH1B2 FP inh,PAFAH1B3 inh,TCR CD3 inh,pPAFAH inh,PAFAH2 inh,pPAFAH confirm,BSA probe FL,TCR-CD3 conf,others
O=C1COc2ccc(C(=O)COC(=O)/C=C/c3ccc(Br)o3)cc2N1,-7,-2,22*,39*,8,22,-2,21*,
O=C(/C=C/c1ccccc1)c1cc(Br)ccc(=O)c1O,3,12,8,36*,37*,23,.,.,
O=C(CN1C(=O)C2CCCCC2C1=O)Nc1cc([N+](=O)[O-])ccc1F (stereo unspecified),8,6,-5,3,-7,.,.,.,
CCOC(=O)NC(=O)COC(=O)c1ccc(O)cc1,6,10,2,5,29,.,.,.,
COc1cc(/C=C2\CC/C(=C\c3cc(OC)c(O)c(OC)c3)C2=O)cc(OC)c1O,17,2,38*,42*,1,39*,-26,41*,
O=[N+]([O-])c1ccc(O)c(/C=N/n2c(CO)nc3ccccc32)c1,9,10,-5,1,5,.,.,.,
O=c1cc(-c2ccc(O)c(O)c2)oc2c1ccc1ccccc12,14,34*,40*,78*,48*,82*,-5,75*,
O=C(O)CC/C(=C\c1ccccc1[N+](=O)[O-])c1nc2ccccc2s1,3,2,4,0,1,.,.,.,
COC(=O)C1CCN(C(=O)c2cc(-c3ccco3)nc3ccccc23)CC1,4,11,27*,45*,20,21,4,31*,
O=C1CCCC2=C1C(c1ccco1)Nc1ccc3ccccc3c12 (stereo unspecified),2,3,11,40*,26,29*,.,.,
CN(C)C(CNC(=O)c1cc(-c2ccco2)nc2ccccc12)c1ccccc1 (stereo unspecified),4,8,12,61*,6,23,.,.,
O=C(O)c1cc(Cl)ccc1-c1ccc(/C=C/c2cc(C(F)(F)F)[nH]c(=O)n2)o1,1,-4,19*,43*,8,9,2,3,
O=c1oc2ccccc2c2oc3cc(O)c(O)cc3c12,-1,9,21*,73*,34*,81*,-3,31*,
CCCC(=O)NC(c1ccc(OC)c(OC)c1)c1cc(Cl)c2cccnc2c1O (stereo unspecified),5,6,-2,9,4,.,.,.,
O=C(N/N=C/c1cc([N+](=O)[O-])ccc1O)c1cccc2cc[nH]c12,-3,-9,20*,61*,24,52*,-8,19,
CC(=O)Nc1ccc(Br)c2ccccc12,3,8,-6,-2,7,.,.,.,
CN(CC(=O)Nc1ccc(Cl)c(C(F)(F)F)c1)C(=O)c1cnccn1,2,8,1,0,-2,.,.,.,
CCNc1ccc2noc3c2c1C(=O)c1ccccc1-3,114*,104*,126*,106*,114*,99*,+,187*,
O=C(NN=Cc1cccc(O)c1O)c1ccccc1,.,.,3,.,.,.,.,.,
Cc1c(Br)c(O)c(Br)c2sc(=O)oc12,7,14,25*,84*,-1,24,-8,5,
COc1ccc(NC(=O)CSc2nc3ccccc3c(=O)n2CCCN2CCC(C)CC2)c(OC)c1,0,-2,4,1,2,.,.,.,
Cc1cc2nc3c(=O)[nH]c(=S)[nH]c3nc2cc1NC(=O)C(F)(F)F,5,9,70*,79*,-1,5,-2,9,
N/C(=N\OC(=O)c1ccc([N+](=O)[O-])cc1)c1ccc(Br)cc1,7,5,-10,4,-6,.,.,.,
Cc1c(C(=O)N2CCOCC2)c(S(=O)(=O)Nc2ccc(C(C)C)cc2)c(C)n1C,2,8,10,4,-17,.,.,.,
C[C@@H]1CN([C@H](C)CO)C(=O)c2cc(NS(=O)(=O)c3cccs3)ccc2O[C@H]1CN(C)Cc1ccccc1,3,8,1,7,2,.,.,.,
SMILES,PAFAH1B2 FP inh,PAFAH1B3 inh,TCR CD3 inh,pPAFAH inh,PAFAH2 inh,pPAFAH confirm,BSA probe FL,TCR-CD3 conf,others
COc1cc(/C=C2/SC(=S)N(Cc3ccccc3)C2=O)ccc1OCC(=O)O,2,-4,2,49*,5,28*,.,.,
O=S(=O)(c1cc(O)ccc1O)c1cccc2c(S(=O)(=O)c3cc(O)ccc3O)cccc12,23,22,25*,41*,15,29*,-9,12,
Cc1cc(C(=O)CN2C(=O)NC3(CCCc4sccc43)C2=O)c(C)n1-c1ccccc1 (stereo unspecified),7,-1,-8,20,-1,.,.,.,
CC(C)C(=O)Nc1cccc(COc2ccccc2CN(Cc2ccccc2)C(=O)OC(C)(C)C)c1,-2,-1,3,.,-7,.,.,.,
CCOc1ccc(/C=c2\sc3nc(-c4ccco4)nn3c2=O)cc1OCC,2,0,0,10,6,.,.,.,
O=C(O)CCNc1ccc(NCCC(=O)O)c2c1C(=O)c1ccccc1C2=O,16,25,28*,62*,46*,19,13,42*,
COc1ccc(NC(=S)NNc2ccc(S(=O)(=O)Nc3ccccc3C(=O)O)cc2[N+](=O)[O-])cc1,16,27*,1,58*,64*,82*,.,.,
O=C1CC(c2ccc(O)c(O)c2)Oc2c1ccc(O)c2O (stereo unspecified),12,19,28*,60*,50*,60*,-23,33*,
COc1ccccc1CCC(=O)OCC(=O)Nc1cccc(S(=O)(=O)N2CCOCC2)c1,-6,6,-6,13,73*,.,.,.,PAFAH2 confirm=66*
Cc1cc(/C=C2/C(=N)N3C(c4ccccc4)=CSC3=NC2=O)c(C)n1-c1ccc(Cl)cc1,-2,-7,-4,.,0,.,.,.,
CCOC(=O)c1c(C)[nH]c(N=Nc2ccc(C)cc2)c1C,1,12,1,2,2,.,.,.,
CCN(CC)S(=O)(=O)c1ccc(OC)c(NC(=O)CC2CCCC2)c1,-2,-10,-2,5,0,.,.,.,
O=C(NNC(=O)C12CC3CC(CC(O)(C3)C1)C2)c1csc(N2CCOCC2)n1,-5,-1,6,6,3,.,.,.,
Cc1ccc(-c2ccccc2NC(=O)CS(=O)CC(=O)Nc2ccc(C)c(Cl)c2)o1 (stereo unspecified),22,4,85*,85*,3,8,11,6,
Cc1ccc(CN2CCN(C(=O)/C=C/[C@H]3O[C@@H](n4cc(C)c(=O)[nH]c4=O)C[C@@H]3O)CC2)cc1,.,.,6,.,.,.,.,.,
